In all, about 5,500 compounds went through this assay and about 2,000 (36%) were called active. Inconclusive results (about 18%) are left out. Rule as the data show it: active = normalized growth mostly below about 0.91 (no sharp cut-off); inconclusive = no clear call, values can overlap the other calls; inactive = mostly above about 0.92. The list shows a part of the results.
Experiment: chemical genetic growth profiling, strain panel (AID 1159580);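 also: tested at 20 µM; growth read once vehicle control cultures reached saturation at 30 °C; 1 = growth at the plate median or of vehicle wells; lower values mean less growth of the strain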
Conditions: growth OD

Measured: normalized growth

Cc1c(NC(=O)c2cccnc2)c(=O)n(-c2ccccc2)n1C
inactive: S. cerevisiae deletion strains, locus YJR066W, strain TOR1, hits give low values 0.958 | S. cerevisiae deletion strains, locus YJR075W, strain HOC1, hits give low values 0.99 | S. cerevisiae deletion strains, locus YKL009W, strain mrt4, hits give low values 0.958 | S. cerevisiae deletion strains, locus YKL068W, hits give low values 0.99 | S. cerevisiae deletion strains, locus YKL085W, strain MDH1 (second series), hits give low values 0.988 | S. cerevisiae deletion strains, locus YKL085W, strain MDH1, hits give low values 0.988 | S. cerevisiae deletion strains, locus YKL160W, strain elf1, hits give low values 1.02 | S. cerevisiae deletion strains, locus YKL190W, strain CNB1, hits give low values 0.989 | S. cerevisiae deletion strains, locus YKR001C, strain vps1, hits give low values 0.991 | S. cerevisiae deletion strains, locus YKR026C, strain gcn3, hits give low values 0.997 | S. cerevisiae deletion strains, locus YKR091W, strain srl3, hits give low values 1 | S. cerevisiae deletion strains, locus YLL001W, strain dnm1, hits give low values 0.986 | S. cerevisiae deletion strains, locus YLL026W, hits give low values 0.993 | S. cerevisiae deletion strains, locus YLL041C, strain sdh2, hits give low values 0.996 | S. cerevisiae deletion strains, locus YLR027C, strain aat2, hits give low values 1 | S. cerevisiae deletion strains, locus YLR039C, strain RIC1, hits give low values 0.974 | S. cerevisiae deletion strains, locus YLR058C, strain SHM2, hits give low values 0.982 | S. cerevisiae deletion strains, locus YLR102C, strain apc9, hits give low values 0.989 | S. cerevisiae deletion strains, locus YLR113W, strain HOG1, hits give low values 1.06 | S. cerevisiae deletion strains, locus YLR221C, strain rsa3, hits give low values 1.01 | S. cerevisiae deletion strains, locus YLR258W, strain gsy2, hits give low values 0.997 | S. cerevisiae deletion strains, locus YLR262C, strain YPT6 (second series), hits give low values 1.02 | S. cerevisiae deletion strains, locus YLR262C, strain YPT6, hits give low values 0.961 | S. cerevisiae deletion strains, locus YLR268W, strain sec22, hits give low values 0.982 | S. cerevisiae deletion strains, locus YLR320W, strain mms22, hits give low values 1 | S. cerevisiae deletion strains, locus YLR330W, strain CHS5, hits give low values 1 | S. cerevisiae deletion strains, locus YLR342W, strain FKS1 (second series), hits give low values 1.09 | S. cerevisiae deletion strains, locus YLR342W, strain FKS1, hits give low values 1 | S. cerevisiae deletion strains, locus YLR357W, strain rsc2, hits give low values 0.963 | S. cerevisiae deletion strains, locus YLR370C, strain arc18, hits give low values 1 | S. cerevisiae deletion strains, locus YLR371W, strain rom2, hits give low values 0.998 | S. cerevisiae deletion strains, locus YLR384C, strain iki3, hits give low values 0.999 | S. cerevisiae deletion strains, locus YLR418C, strain cdc73, hits give low values 1.01 | S. cerevisiae deletion strains, locus YML016C, strain PPZ1, hits give low values 0.994 | S. cerevisiae deletion strains, locus YML032C, strain rad52, hits give low values 0.971 | S. cerevisiae deletion strains, locus YML120C, strain ndi1, hits give low values 1.02 | S. cerevisiae deletion strains, locus YML124C, strain tub3, hits give low values 0.999 | S. cerevisiae deletion strains, locus YMR058W, strain fet3, hits give low values 1 | S. cerevisiae deletion strains, locus YMR078C, strain ctf18, hits give low values 0.984 | S. cerevisiae deletion strains, locus YMR125W, strain sto1, hits give low values 0.969 | S. cerevisiae deletion strains, locus YMR129W, hits give low values 0.997 | S. cerevisiae deletion strains, locus YMR205C, strain PFK2, hits give low values 0.959 | S. cerevisiae deletion strains, locus YMR223W, strain ubp8, hits give low values 1.02 | S. cerevisiae deletion strains, locus YMR231W, strain pep5, hits give low values 1 | S. cerevisiae deletion strains, locus YMR263W, strain SAP30, hits give low values 0.987 | S. cerevisiae deletion strains, locus YMR307W, strain GAS1, hits give low values 0.961 | S. cerevisiae deletion strains, locus YNL067W, strain RPL9B, hits give low values 0.971 | S. cerevisiae deletion strains, locus YNL071W, strain lat1, hits give low values 1.01 | S. cerevisiae deletion strains, locus YNL153C, strain GIM3, hits give low values 0.952 | S. cerevisiae deletion strains, locus YNL183C, strain NPR1, hits give low values 0.967 | S. cerevisiae deletion strains, locus YNL209W, strain ssb2, hits give low values 1.01 | S. cerevisiae deletion strains, locus YNL233W, strain BNI4, hits give low values 0.941 | S. cerevisiae deletion strains, locus YNL248C, strain rpa49, hits give low values 1.01 | S. cerevisiae deletion strains, locus YNL250W, strain rad50, hits give low values 0.975 | S. cerevisiae deletion strains, locus YNL271C, strain bni1, hits give low values 0.991 | S. cerevisiae deletion strains, locus YNL298W, strain CLA4, hits give low values 0.997 | S. cerevisiae deletion strains, locus YNL307C, strain MCK1, hits give low values 0.995 | S. cerevisiae deletion strains, locus YNL322C, strain KRE1 (second series), hits give low values 0.995 | S. cerevisiae deletion strains, locus YNL322C, strain KRE1, hits give low values 0.996 | S. cerevisiae deletion strains, locus YNR049C, strain mso1, hits give low values 0.997 | S. cerevisiae deletion strains, locus YNR052C, strain pop2, hits give low values 0.996 | S. cerevisiae deletion strains, locus YOL006C, strain TOP1, hits give low values 0.928 | S. cerevisiae deletion strains, locus YOL012C, strain htz1 0.85 | S. cerevisiae deletion strains, locus YOL147C, strain pex11, hits give low values 1 | S. cerevisiae deletion strains, locus YOR001W, strain rrp6, hits give low values 1.01 | S. cerevisiae deletion strains, locus YOR061W, strain CKA2, hits give low values 0.969 | S. cerevisiae deletion strains, locus YOR069W, strain VPS5, hits give low values 1 | S. cerevisiae deletion strains, locus YOR070C, strain gyp1, hits give low values 1 | S. cerevisiae deletion strains, locus YOR080W, strain dia2, hits give low values 0.99 | S. cerevisiae deletion strains, locus YOR083W, strain WHI5, hits give low values 1.02 | S. cerevisiae deletion strains, locus YOR106W, strain vam3, hits give low values 1.01 | S. cerevisiae deletion strains, locus YOR136W, strain idh2, hits give low values 0.983 | S. cerevisiae deletion strains, locus YOR144C, strain elg1, hits give low values 0.994 | S. cerevisiae deletion strains, locus YOR184W, strain ser1, hits give low values 0.985 | S. cerevisiae deletion strains, locus YOR231W, strain MKK1, hits give low values 1.05 | S. cerevisiae deletion strains, locus YOR265W, strain rbl2, hits give low values 0.993 | S. cerevisiae deletion strains, locus YOR270C, strain vph1, hits give low values 1 | S. cerevisiae deletion strains, locus YOR290C, strain snf2, hits give low values 0.98 | S. cerevisiae deletion strains, locus YOR316C, strain cot1, hits give low values 0.986 | S. cerevisiae deletion strains, locus YPL051W, strain arl3, hits give low values 1.01 | S. cerevisiae deletion strains, locus YPL078C, strain atp4, hits give low values 1.01 | S. cerevisiae deletion strains, locus YPL106C, strain sse1, hits give low values 0.992 | S. cerevisiae deletion strains, locus YPL240C, strain hsp82, hits give low values 0.995 | S. cerevisiae deletion strains, locus YPL256C, strain CLN2, hits give low values 1.03 | S. cerevisiae deletion strains, locus YPR119W, strain clb2, hits give low values 0.985 | S. cerevisiae deletion strains, locus YPR141C, strain kar3, hits give low values 0.99 | S. cerevisiae deletion strains, locus YPR163C, strain tif3, hits give low values 0.996 | S. cerevisiae deletion strains, locus YPR167C, strain met16, hits give low values 0.991 | S. cerevisiae deletion strains, strain wtn01, hits give low values 1.02 | S. cerevisiae strains, strain wild type, hits give low values 0.983

From PubChem BioAssay AID1159580 (chemical genetic matrix, 2015)
